Values joined by “and” are separate entries in the source; they are usually repeats but may differ in a detail not shown here. Equal entries are not always repeated. The panel holds about 79,000 compounds, 15% with a hit somewhere; the sample as a whole holds those more often. Rule as the data show it: active = growth inhibition above about 70%; inactive = the rest.
Columns and labels:
[1] = NCI Yeast Anticancer Drug Screen. Data for the rad50 strain (AID 155);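 also: 0% = growth of vehicle-only cultures of the same strain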; conditions: S. cerevisiae rad50 strain growth inhibition; at 50.0 µM; hits give high values
In short: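 Yeast carrying a defined DNA repair defect were exposed to test compounds, and growth was compared with vehicle-treated controls to give percent inhibition.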

[2] = NCI Yeast Anticancer Drug Screen. Data for the mec2-1 strain (AID 157); conditions: S. cerevisiae mec2-1 strain, at 50.0 µM, hits give high values
In short: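 Yeast mec2-1 mutant treated with compound. Readout: growth inhibition vs vehicle controls.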

[3] = NCI Yeast Anticancer Drug Screen. Data for the sgs1 mgt1 strain (AID 161);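 also: 0% = growth of cultures given vehicle only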; conditions: S. cerevisiae sgs1 mgt1 strain, at 50.0 µM, hits give high values
In short: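 Mutant yeast exposed to compound; growth scored against vehicle-only wells.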

[4] = NCI Yeast Anticancer Drug Screen. Data for the cln2 rad14 strain (AID 165);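 also: 0% = growth equal to vehicle treated cultures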; conditions: S. cerevisiae cln2 rad14 strain, at 50.0 µM, hits give high values
In short: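 cln2 rad14 yeast strain; compound exposure; growth inhibition read vs vehicle controls.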

[5] = NCI Yeast Anticancer Drug Screen. Data for the bub3 strain (AID 167); conditions: S. cerevisiae bub3 mutant strain, at 50.0 µM, hits give high values
In short: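 Compounds were applied to a genetically altered yeast strain carrying a cell-cycle control defect. Growth inhibition was scored against vehicle-treated controls.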

[6] = NCI Yeast Anticancer Drug Screen. Data for the mlh1 rad18 strain (AID 175); conditions: S. cerevisiae mlh1 rad18 strain growth inhibition; at 50.0 µM; hits give high values
In short: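 Yeast w/ defined DNA-repair lesions; compound exposure; growth vs vehicle controls → % inhibition.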

Measured: growth inhibition

CCC1CN2CCc3cc(OC)c(OC)cc3C2CC1CC1c2cc(OC)c(OC)cc2CCN1C(=O)C(N)Cc1ccccc1 (centres undefined)
inactive: [1] -8.25% | [2] -0.5% | [3] -2.3% | [4] -3.05% | [5] -5.05% | [6] 8.5%

CN1C(=O)C(C)(C2=CCCCC2)C(=O)NC1=S (centres undefined)
inactive: [1] 1.55% | [2] 1.65% | [3] 11.8% | [4] -17.4% | [5] -1.9% | [6] 11.9%

CC1CC(C)(O)CC(C(O)CC2CC(=O)NC(=O)C2)C1=O (centres undefined)
inactive: [1] 55.9% | [2] 51% | [3] 48.2% | [4] 56.1% | [5] 67% | [6] 68.2%

C=CCCOC(=O)CO[N+](=O)[O-]
inactive: [1] 6.8% | [2] -0.7% | [3] 5.35% | [4] 8.8% | [5] -4.25% | [6] 4.1%

CCOc1ccc(OCC)c(C(O)C(C)NC(C)C)c1 (centres undefined)
inactive: [1] -0.55% | [2] 9.1% | [3] 6% | [4] 0.1% | [5] -3.6% | [6] -10.2%

O=C1NN(c2ccccc2)C(=O)C1c1ccccc1 (centres undefined)
inactive: [1] 24.2% | [2] 28.8% | [3] 17.4% | [4] 9.75% | [5] -5.9% | [6] 41.5%

O=[N+]([O-])c1ccc2c(c1)Oc1cccnc1[Se]2
inactive: [1] 16.1% | [2] 8.6% | [3] 20.9% | [4] 8.25% | [5] -11.5% | [6] 38.8%

N#Cc1ccncc1
inactive: [1] 22.3% | [2] -24.1% | [3] 23.9% | [4] -3.75% | [5] 7.35% | [6] 16%

CC(Cl)CN1COc2ccc3ccc4c(c3c2C1)CN(CC(C)Cl)CO4 (centres undefined)
inactive: [1] 29.1% | [2] 14.4% | [3] 28.4% | [4] -17.9% | [5] 6% | [6] 34.1%

O=C(O)c1ccccc1
inactive: [1] -11.1% and -31.2% | [2] -0.2% and -17.9% | [3] -14.8% and 33.1% | [4] -10.7% and -12% | [5] -20.5% and -3.8% | [6] -38.4% and 10.8%

COCCCCCC(=O)CP(=O)(OC)OC
inactive: [1] -7.15% | [2] -1.4% | [3] -1.2% | [4] -12.9% | [5] -6.4% | [6] 8.95%

N.N.N.N.O=S(=O)([O-])[O-].[Co+3].[OH3+].[OH3+]
inactive: [1] 2.25% | [2] -0.6% | [3] -22.5% | [4] 26.1% | [5] -4.7% | [6] -0.15%

CCNCCC1(CC)C(=O)NC(=O)NC1=O
inactive: [1] -22.2% | [2] -16.8% | [3] -27.4% | [4] 2.2% | [5] -43.7% | [6] -10.6%

COc1cc2c(c(OC)c1OC)-c1ccc(O)cc1C(NC(C)=O)CC2 (centres undefined)
inactive: [1] -13.2% | [2] -18.8% | [3] -4.1% | [4] 17.4% | [5] 0.65% | [6] 31.2%

O=C(CCC(=O)Oc1ccc(S(=O)(=O)F)cc1)Oc1ccc(S(=O)(=O)F)cc1
inactive: [1] 49.1% | [2] 15.3% | [3] 44.3% | [4] 26.1% | [5] 7.65% | [6] 9.8%

CN(C)C(=O)Oc1c(-c2ccccc2)c(=O)n2c3ccccc3n3c(=O)n(C)c(=O)c1c23
inactive: [1] 21.8% | [2] 23.4% | [3] -0.9% | [4] 17.1% | [5] 11.7% | [6] 19.8%

[Ni+2].[S-]CC[S-]
inactive: [1] 0.4% | [2] 12.4% | [3] -8.75% | [4] 1.95% | [5] 0.4% | [6] -4.85%

COc1ccc(NC(=O)/C(=N/NC(N)=S)C2C(=O)NC(=S)NC2=O)c(OC)c1
inactive: [1] -17.4% | [2] -4% | [3] -4.55% | [4] -21.9% | [5] -8.9% | [6] -25%

C1=[N+]2CCCC2Cc2ccc3ccccc3c21 (centres undefined)
inactive: [1] -17.8% | [2] -6.1% | [3] -4.15% | [4] -16.4% | [5] -4.6% | [6] -8.85%

C1CN([PH+](N2CC2)N2CC2)CCO1.[C-]#[O+].[C-]#[O+].[C-]#[O+].[C-]#[O+].[C-]#[O+].[Mo]
inactive: [1] -17.9% | [2] -1.7% | [3] -7.3% | [4] -31.4% | [5] 3.9% | [6] 3.95%

CN(C)C(=O)Sc1c(Cl)cc(S(=O)(=O)F)cc1[N+](=O)[O-]
inactive: [1] 22.9% | [2] 19.1% | [3] 27.9% | [4] 29.9% | [5] 8.9% | [6] 20.6%

Cc1cc(Cl)ccc1[NH-].Cc1cc(Cl)ccc1[NH-].[Cl][Pt+2][Cl]
inactive: [1] 35.3% | [2] 12.6% | [3] 30.8% | [4] 2.05% | [5] 18.3% | [6] 30.2%

c1ccc2c(c1)sc1sc3ccccc3[n+]12
inactive: [1] 5.05% | [2] -5.65% | [3] 1.8% | [4] 3% | [5] 3.2% | [6] -23.4%

COC(=O)CNP(=O)(NCC(=O)OC)N(CCCl)CCCl
inactive: [1] -8.2% | [2] -14.8% | [3] -18.6% | [4] 5.2% | [5] -1.65% | [6] 5.7%

C=CCN(CC=C)C(Cc1ccccc1)c1ccccc1 (centres undefined)
inactive: [1] 2.95% | [2] -7.75% | [3] -5.85% | [4] -5.6% | [5] 11.3% | [6] -5.95%

CC(C)CC(NC=O)C(=O)NC(Cc1ccccc1)NC(=O)CNC(=O)C(C)NC(=O)C(N)Cc1ccc(O)cc1 (centres undefined)
inactive: [1] -17.3% | [2] -9.9% | [3] -0.9% | [4] 15.4% | [5] -5.15% | [6] -6.45%

S=C=Nc1ccccn1
inactive: [1] 9.9% | [2] 3.35% | [3] 22.1% | [4] 7.8% | [5] 30.6% | [6] 21.9%

N[C@H](Cc1ccc2oc3cc(=O)c4ccccc4c-3nc2c1)C(=O)O
inactive: [1] 20.8% | [2] 33.4% | [3] 24.7% | [4] 15.1% | [5] 35.5% | [6] 39.2%

O/N=C1\CN2CCC1CC2
inactive: [1] 15.9% | [2] 13.2% | [3] 1.7% | [4] 15.4% | [5] 10.4% | [6] 20.3%

CC1OC(O[C@@H]2C=C3CC[C@@H]4[C@H](CC[C@]5(C)[C@@H](c6ccc(=O)oc6)CC[C@]45O)[C@@]3(C)CC2)C(O)C(O)C1O (some centres undefined)
inactive: [1] 2.85% | [2] -37.5% | [3] -25% | [4] 13.1% | [5] -15.9% | [6] 4.7%

O=C(O)CC(S)C(=O)O (centres undefined)
inactive: [1] -19.1% | [2] 10.4% | [3] -3.7% | [4] -38.3% | [5] -9.85% | [6] 14.6%

C(#Cc1ccccc1)c1ccccc1
inactive: [1] 29.1% | [2] 5.25% | [3] 20.3% | [4] -13.6% | [5] -11.3% | [6] -3.6%

CCN1CCCc2cc3c(C(F)(F)F)cc(=O)oc3cc21
inactive: [1] -6.3% | [2] -12.4% | [3] -10% | [4] -4.05% | [5] -6.45% | [6] -11.8%

CC1(C)CCC(C)(C)c2c1ccc(O)c2Cc1c(O)ccc2c1C(C)(C)CCC2(C)C
inactive: [1] 3.55% | [2] -30.8% | [3] -39% | [4] -17.2% | [5] -41.2% | [6] -6.8%

CC(C)CC(NC(=O)C(Cc1ccccc1)NC(=O)CNC(=O)CNC(=O)C(N)Cc1ccc(O)cc1)C(=O)O (centres undefined)
inactive: [1] 0.9% | [2] 2.85% | [3] -8.25% | [4] -7.5% | [5] -0.75% | [6] -11.2%

N#CC(C#N)=Cc1cccc(C#N)c1
inactive: [1] -0.75% | [2] 21.4% | [3] -2.85% | [4] 19.1% | [5] -4.75% | [6] 3.45%

COc1ccc2c3c1O[C@]1(C)C34CCN(C)C(C2)C42C=C[C@@]1(OC)c1c(O)ccc(O)c12
inactive: [1] 6.55% | [2] -13.2% | [3] -12.8% | [4] 7.9% | [5] -10.6% | [6] -0.9%

CC(Cl)CC(=O)OCC1CCCN2CCCCC12 (centres undefined)
inactive: [1] 55.1% | [2] 33.3% | [3] 23.6% | [4] 41.8% | [5] 45.4% | [6] 39.5%

O=[N+]([O-])C1CC/C(=N/O)c2nonc21 (centres undefined)
inactive: [1] 0.3% | [2] 9.5% | [3] 18.5% | [4] 19.6% | [5] 5.3% | [6] 18.6%

— PubChem BioAssay (NCI)
